Screening data from PubChem BioAssay.
CtBP-E1A inh – CtBP/E1A binding inhibition | actives 0.49% (n = 340,000) | activity change, % (no concentration beside the values) | AlphaScreen GST-E1A/His-CtBP binding, 1536-well; active compounds read low; in the data active = activity change below about -65%; inconclusive = mostly about -30% to -63%; also: % is scaled to controls: 0 for no effect and ±100 for the full control effect
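AlphaScreen with 125 nM GST-E1A and 125 nM His-CtBP (5X stocks) in Tris pH 8.0, 300 mM NaCl, BSA, Tween 20, TCEP. Compounds preincubated 2 h at 37 deg C, then glutathione donor/nickel acceptor beads added for 1 h at 37 deg C in dark.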
HP1b chromo inh – inhibitors of HP1-beta chromodomain binding to methylated histone tails | P83916 | AlphaScreen HP1-beta / biotin-H3K9me3 peptide binding | Potency, µM (series often up to 114 µM), without a hit: at the highest dose activity change, negative = inhibition, usual class: inhibitors | actives 0.56% (n = 390,000) | AID 540317; also: potency is read from the fitted curve at half-maximal effect; nearly all actives have a fitted effect of over 70% in size
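HP1-beta protein (50 nM final) preincubated 30 min at room temperature with biotinylated H3(1-18)K9me3 peptide (50 nM) in PBS pH 7.4, 0.01% Tween-20, then compound added for 30 min. AlphaScreen streptavidin donor/nickel chelate acceptor beads (10 ug/mL final), 30 min dark, luminescence read.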
BAZ2B block – inhibitors of human BAZ2B bromodomain; Q9UIF8; AlphaScreen BAZ2B-H3K14Ac peptide displacement; Potency, µM (doses to about 114 µM), for the others: top-dose activity change, negative = inhibition, actives largely listed as inhibitors; actives 4.4% (n = 360,000); AID 504333; also: potency is read from the fitted curve at half-maximal effect; % is scaled to controls: 0 for no effect and ±100 for the full control effect; nearly all actives have a fitted effect of over 60% in size
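Protein-peptide AlphaScreen: BAZ2B 50 nM, b-H3K14Ac 50 nM, 1x PBS pH 7.4 + 0.01% Tween-20. Preincubation 30 min RT; cpd 30 min RT (top 110 uM); beads 20 min RT, light-protected.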
TDP1 inh – blocks human tyrosyl-DNA phosphodiesterase 1; Q9NUW8; recombinant TDP1, AlphaScreen DNA substrate cleavage; Potency, µM (titrated, usually from 130 µM), for the others: at the highest dose activity change, negative = inhibition, actives largely listed as inhibitors; actives 0.28% (n = 350,000); AID 485290; also: potency is read from the fitted curve at half-maximal effect; % is scaled to controls: 0 for no effect and ±100 for the full control effect; nearly all actives have a fitted effect of over 40% in size
Target sequence (Q9NUW8 whole entry, looked up): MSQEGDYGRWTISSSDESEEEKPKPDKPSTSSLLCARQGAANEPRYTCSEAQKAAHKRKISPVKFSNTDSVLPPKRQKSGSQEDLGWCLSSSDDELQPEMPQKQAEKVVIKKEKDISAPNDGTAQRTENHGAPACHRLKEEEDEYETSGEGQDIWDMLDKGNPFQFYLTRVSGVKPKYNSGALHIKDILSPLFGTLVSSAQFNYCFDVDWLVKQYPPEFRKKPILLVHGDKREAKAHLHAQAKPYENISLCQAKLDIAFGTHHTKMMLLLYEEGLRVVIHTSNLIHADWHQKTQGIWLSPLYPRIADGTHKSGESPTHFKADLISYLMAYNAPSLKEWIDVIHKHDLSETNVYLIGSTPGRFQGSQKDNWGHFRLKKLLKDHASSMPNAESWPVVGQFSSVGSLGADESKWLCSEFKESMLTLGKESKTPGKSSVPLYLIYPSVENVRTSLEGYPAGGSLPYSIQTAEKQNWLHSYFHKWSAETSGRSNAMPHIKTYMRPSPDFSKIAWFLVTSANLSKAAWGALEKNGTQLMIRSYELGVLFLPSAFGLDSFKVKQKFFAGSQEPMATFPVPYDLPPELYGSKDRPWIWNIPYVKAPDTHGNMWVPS
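Signal: AlphaScreen proximity between streptavidin donor and anti-FITC acceptor beads on intact substrate. Reaction: Tdp1 1 nM, substrate 15 nM final, 5 min RT after 15 min compound preincubation.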
JMJD2A Tudor inh – inhibitors of human JMJD2A Tudor domain; AlphaScreen JMJD2A-Tudor / H3K4me3 peptide binding; Potency, µM (doses to about 114 µM), without a hit: at the highest dose activity change, negative = inhibition, most hits filed as inhibitors; actives 4.4% (n = 390,000); O75164; also: potency is read from the fitted curve at half-maximal effect; % is scaled to controls: 0 for no effect and ±100 for the full control effect; nearly all actives have a fitted effect of over 50% in size
Six1-Eya2 blk – Six1/Eya2 interaction inhibition; Q15475+O00167; AlphaScreen GST-Six1/His-Eya2 binding, biochemical; active compounds read low; activity change, % (no concentration beside the values); actives 0.56% (n = 360,000); AID 651725; in the data active = activity change below about -65%; inconclusive = mostly about -30% to -63%; also: % is scaled to controls: 0 for no effect and ±100 for the full control effect
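GST-Six1 + His-Eya2 (5X stock: 250/500 nM); Tris pH 8.0, 300 mM NaCl, 0.05% BSA, 0.02% Tween 20; GSH donor/Ni acceptor beads; 1 h 37 °C dark; AlphaScreen readout.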
The depositor's hits bear a star; ? = inconclusive; · = no result given; ! = a repeat was not active; [ ] = dose if it differs, or a comment. Rows were chosen to be rich in hits. Some 5.3% of all compounds tested hit in one or more screens of this group. Unless noted, calls follow the shape of the dose curve; as a rule, active = well fitted inhibition curve with a large enough effect; inconclusive = small, poorly fitted or top-dose-only effect; inactive = no such curve, though single readings can be large or run the other way.

SMILES	CtBP-E1A inh	HP1b chromo inh	BAZ2B block	TDP1 inh	JMJD2A Tudor inh	Six1-Eya2 blk
O=[N+]([O-])c1ccc2c(c1)N([O-])C1(CCCCC1)[N+]2=O	-5	?	40µM*	6%	?	-12
O=C1CC(Nc2ccc(N3CCOCC3)cc2)C(=O)N1c1cccc(C(F)(F)F)c1 (stereo unspecified)	-20	-15%	56µM*	8%	?	-16
O=C(c1cccc(Cl)c1)N1CCN(C2CCCCC2)CC1	·	?	?	3%	7.9µM*	-9
C(=N\N1CCN(C2c3ccccc3-c3ccccc32)CC1)/c1cccs1	-6	-26%	?	3%	?	-20
S=c1[nH]c2cc3c(cc2[nH]1)OCCO3	3	3%	-13%	·	-32%	0
COc1cccc(C(=O)Nc2ccc3nc(SCCOc4ccccc4)sc3c2)c1	·	39%	3%	3%	-12%	·
CC1=C(C(=O)Nc2ccccc2)C(c2ccc(Cl)cc2)n2c(s/c(=C/c3cccc(OCC(=O)O)c3)c2=O)=N1 (stereo unspecified)	-19	?	56µM*	0%	?	-5
CCN(CC)S(=O)(=O)c1cc(-c2onc(C)c2C)ccc1OC	·	50%	0%	5%	2%	·
Oc1[nH]c2ccccc2c1N=Nc1ccccc1	-8	23%	?	11%	-10%	-11
COc1cc(C2Nc3cc(Cl)c(S(N)(=O)=O)cc3S(=O)(=O)N2)cc(OC)c1OC (stereo unspecified)	7	10%	13%	1%	-13%	7
CSCCC(NS(=O)(=O)c1ccc2c(c1)oc(=O)n2C)C(=O)NCc1ccc(Cl)cc1 (stereo unspecified)	·	15%	8%	2%	-8%	·
O=C1C=CC(=O)C(C2=C3C(=O)N(CCc4ccccc4)CC(=O)N3CCC2)=C1	-1	6.3µM*	50µM*	3%	3.2µM*	?
N#Cc1ccc(N2C(=O)[C@@H]3C(C(=O)c4cnccn4)=NN[C@@H]3C2=O)cc1	-10	25%	56µM*	7%	16µM*	-4
COc1cc(NC(=O)c2cccs2)c(OC)cc1NC(=O)CCC(=O)Nc1ccc2ncccc2c1	·	2%	-12%	1%	-8%[11.4 µM]	-69*
COc1cc(CNCc2ccccn2)ccc1OCc1c(Cl)cccc1Cl	?	20%	89µM*	10%	?	?
Cc1ccc(/C=N/n2c(C3CCCCC3)n[nH]c2=S)cc1	-17	-20%	3%	·	?	-10
O=C(O)/C=C\C(=O)Nc1ccc(N2CCN(c3ccc(Cl)cc3)CC2)cc1	-9	-2%	?	9%	-34%	-24
CNS(=O)(=O)c1cn(CC(=O)N2CCN(c3ccccc3F)CC2)cc1S(=O)(=O)NC	·	10%	-34%	3%	-8%	·
Cc1ccccc1C(=O)N(Cc1ccc(N(C)C)cc1)Cc1ccco1	·	?	35µM*	11%	45µM*	·
Cc1cc(Nc2ccccc2)c2c([N+](=O)[O-])ccc(C)c2n1	-9	?	28µM*	4%	50µM*	-6
COc1ccccc1NC1=CC(=O)CC(c2ccccc2)C1 (stereo unspecified)	4	29%	2%	-3%	-7%	5
NC(=O)C1CCCN(Cc2ccc3ccccc3c2)C1 (stereo unspecified)	·	10%	3%	·	-20%	1
COc1cc(-c2ccc3ncnc(NCC4CCCO4)c3c2)cc(OC)c1OC (stereo unspecified)	·	·	·	·	-23%	·
Oc1ccc(O)c(/C(=N/Nc2ccccc2)c2ccccc2)c1	·	·	45µM*	·	·	·
CN(Cc1ccccc1)C(=O)c1cc(-c2cccc(Cl)c2)on1	·	118%	152%	-8%	122%	·
SMILES	CtBP-E1A inh	HP1b chromo inh	BAZ2B block	TDP1 inh	JMJD2A Tudor inh	Six1-Eya2 blk
O=C(CN1C=NS(=O)(=O)c2ccccc21)Nc1ccc(F)cc1	·	30%	1%	-1%	-16%	·
CC(=O)c1ccc(NC(=O)CCS(=O)(=O)c2ccc3c(c2)n(C)c(=O)c(=O)n3C)cc1	8	-18%	79µM*	·	79µM*	4
Cc1ccccc1Nc1nc(N)[nH]c(=O)c1N=O	-86*	·	·	·	·	?
O=[N+]([O-])c1ccccc1SNc1ccccc1	-11	·	·	·	·	?
COc1ccc(OC)c(S(=O)(=O)N2CCN(S(=O)(=O)c3ccc4c(c3)OCCO4)CC2)c1	·	·	·	·	-13%	·
CCN1CCc2c(sc(-n3cccc3)c2C(C)NC(=O)Nc2ccccc2C)C1 (stereo unspecified)	·	-13%	?	7%	-35%	·
COc1ccc(OCC(O)CNC(=O)c2ccc(OC)cc2)cc1 (stereo unspecified)	0	13%	-16%	5%	-23%	-1
COc1ccc(-c2nnc3sc(CN4C(=O)c5ccccc5C4=O)nn23)cc1	2	-7%	-1%	1%	-3%	1
COC(=O)C/C=C\[C@H](C)[C@@H](OC)c1ccccc1Br	·	·	·	4%[21 µM]	·	·
Cc1cc(C)c(S(=O)(=O)NCC2CCC(C(=O)NCCc3ccccc3)CC2)c(C)c1 (stereo unspecified)	·	8%	4%	-1%	8%	·
CC1=CC(C)C2(COC(c3ccc[n+](C)c3)OC2)C(C)C1 (stereo unspecified)	·	-5%	-36%	2%	22µM*	4
Cc1ccc(-c2nc3c(c(=O)[nH]c(=O)n3Cc3ccccc3)n2Cc2ccccc2)o1	-2	-7%	13%	5%	-23%	-3
CCN(Cc1ccccc1)c1ccc(Br)cn1	·	·	·	·	88%	·
Nc1cc2c(cc1N)-c1ccccc1C2	-12	-18%[57 µM]	·	·	8.9µM*	-19
CN(C)CCNc1ccc(CO)c2sc3ccc(O)cc3c(=O)c12	?	71µM*	·	·	50µM*	?
CCOC(=O)C1=C(C)NC(=O)NC1c1ccc(OC)c(Cl)c1 (stereo unspecified)	2	20%	11%	2%	-12%	-2
COc1ccc(-n2cccc2/C=C2\C(=N)N3N=C(c4ccco4)SC3=NC2=O)cc1	-10	-14%	40µM*	·	14µM*	-25
COc1cccc(-c2nc(CS(=O)(=O)CC(=O)NCc3ccc(C)cc3)c(C)o2)c1	·	42%	-15%	6%	-15%	·
CCN(CC)c1ccc(/C=N/Nc2ccc(C)cc2)c(O)c1	?	21%	45µM*	8%	-1%	?
Cc1ccc(N2CC(NC(=O)c3cc4ccccc4o3)CC2=O)cc1C (stereo unspecified)	·	14%	-14%	5%	-10%	·
CCOc1ccccc1NC(=O)Cn1c(=O)n(Cc2ccccc2)c(=O)c2cccnc21	·	42%	7%	-3%	0%	·
COc1ccc(C)cc1NC(=O)CSc1nnc(-c2ccccn2)n1Cc1ccco1	-14	8%	?	2%	?	-17
Cc1cc(=O)[nH]c(SCC(=O)NC(c2ccccc2)c2ccccc2)n1	-5	19%	·	0%	-3%	-22
CC(=O)c1cccc(NC(=O)c2nccnc2C(=O)O)c1	4	15%	-10%	5%	20µM*	4
O=C(NCc1ccccn1)C(=O)N/N=C/c1ccccc1O	?	53%	40µM*	·	25µM*	-73*
CC(=O)/C(C[N+]1(C)CCCCC1)=N\O	-2	-32%	?	-1%	35µM*	9
O=C(COc1ccccc1)NCC(c1ccc(Cl)cc1)N1CCCCC1 (stereo unspecified)	·	37%	-6%	6%	-6%	·
